The text below walks through data of ChEMBL document CHEMBL4513216, “Probing the Open Global Health Chemical Diversity Library for Multistage-Active Starting Points for Next-Generation Antimalarials” (ACS Infect Dis, 2020).

Among all 68,000 compounds or so, about 2,700 (4%) showed an effect of 50% or more. What follows is part of a selection rich in strong results, with near analogues and random picks from the rest.

For this experiment, the system named is Plasmodium berghei. The experiment can be described thus: Screen against P. berghei liver stage (PbLuc), transformed with Luciferase, at 2uM. The format is functional, HepG2. As to conditions: tested at 2 uM.
For `O=C(c1ccoc1)N1CCC2(CC1)COC(COc1ccccn1)C2` (centres undefined), the INHIBITION is recorded as 24.51%. For the compound `CCCc1nc(NCc2c(C)nn(CCC)c2C)c2cnn(C)c2n1`, the INHIBITION is 32.53%. For `O=C(CC1CC2(CCNCC2)c2ccccc21)NCC1CC1` (centres undefined), the INHIBITION was -1.81%. For `COc1cccc(OCC2CCCN(C(=O)Cc3cccc(O)c3)C2)c1` (centres undefined), the INHIBITION was 79.21%.

On to `COc1ccc(C(=O)C2CCCN(c3nccc(N)n3)C2)c(C)c1` (centres undefined), for which the INHIBITION worked out at 22.5%.

In the case of `Cc1nnc(CN(Cc2cccc(Cl)c2)C(C)C)o1`, the INHIBITION is on record as 41.05%. Under `Cc1nnc(SCCC(=O)N(C)Cc2ccc(F)cc2Cl)[nH]1` stands 52.98%.

For `CCCN(CCC)S(=O)(=O)NC(C)C(=O)N(C)C` (centres undefined), the INHIBITION is -9.87%.

Regarding `CCc1nccn1CCCNC(=O)CN1CCN(c2ncccn2)CC1`, the INHIBITION stood at 52.57%. `N[C@H]1CN(C(=O)Cc2cc(F)cc(Cl)c2)C[C@@H]1C1CC1`: the INHIBITION was found to be 55.39%. The same measure for `CC(C)(C)CN1CC(COc2ccccc2)Oc2ccncc2S1(=O)=O` (centres undefined): 14.96%.

As for `Cc1cccc(CN2C(=O)C[C@H]3[C@@H]2CCN3CC2CC2)n1`, the INHIBITION is on record as 3.86%. For the compound `CC(C)n1ccc(C(=O)NCC(O)c2c(Cl)cccc2Cl)n1` (centres undefined), the INHIBITION is -6.2%. Under `N#Cc1ccccc1N1CCCN(C(=O)CCc2cccs2)CC1` stands 16.08%; under `c1cncc(COCc2nnc3n2CCN(Cc2ccco2)C3)c1`, -8.22%. As to `OC(c1ccccn1)C1CCN(Cc2cc3n(n2)CCNC3)CC1` (centres undefined), the INHIBITION turned out to be 60%. On to `COCc1nc(C(=O)N2CCCC(n3cccn3)C2)cs1` (centres undefined), for which the INHIBITION is on record as 21.89%. Consider `COCCN(C)C[C@@H]1CN(C(=O)c2sc3ccccc3c2C)C[C@@H]1CO`, for which the INHIBITION is on record as 25.45%. With `CN(C)C(=O)NCc1cc2n(n1)CCCN(CC1[C@H]3CNC[C@@H]13)C2` (some centres undefined), the INHIBITION is 14.46%. As to `CC(=O)Nc1ccc(CN2CCCC(c3cc4ncccc4[nH]3)C2)cc1` (centres undefined), the INHIBITION worked out at 50.68%. Regarding `O=S(=O)(N1CCCCC1)N1CCC(Oc2cnccn2)CC1`, the INHIBITION was 41.98%. In the case of `CCN(CC)S(=O)(=O)N1CCCC(c2ncc3c(n2)CCN(C)C3)C1` (centres undefined), the INHIBITION is 3.38%.

Regarding `COCCN(CC(F)F)c1cc(C(F)(F)F)nc2ncnn12`, the INHIBITION is listed as 25.81%. In the case of `CCC(C)NC(=O)Nc1cccc(OCCCC#N)c1` (centres undefined), the INHIBITION worked out at 12.39%. Under `Cc1cc(C(=O)NCc2cnn(C)c2C)nc(N2CCCCCC2)n1` stands -5.59%; under `O=C(Nc1ccccc1)N1C[C@@H]2C[C@H](C(=O)N3CCOCC3)[C@H](C1)O2`, 24.15%. As to `Cn1nc(Br)c2c(NCCCS(N)(=O)=O)ncnc21`, the INHIBITION was found to be -5.61%. For `c1cnc(N2CCN(CCn3ccnc3-c3ccncc3)CC2)nc1`, the INHIBITION is listed as 36.79%. Turning to `Cn1cc(-c2csc(N3CCOCC3)n2)cn1`, the INHIBITION was 13.35%.
